PubChem BioAssay (EPA / NIEHS)
Records with an inconclusive call do not appear. Calls of active or inactive are those of the source. The calls were made as follows: active = hit-call score of the fitted dose curve at least 0.9, where 1 is the maximum; inconclusive = response in the unintended direction; inactive = score below 0.9. Peptide text beside a SMILES is read from it.

target: human Peroxisome Proliferator-activated Receptor delta (PPARd), PPARD (gene 5467) (UniProt Q03181); assay: ATG_PPARd_TRANS: Attagene TRANS-FACTORIAL HepG2 Assay for human Peroxisome Proliferator-activated Receptor delta (PPARd) (AID 2283002)
Sequence (Q03181 whole entry, looked up): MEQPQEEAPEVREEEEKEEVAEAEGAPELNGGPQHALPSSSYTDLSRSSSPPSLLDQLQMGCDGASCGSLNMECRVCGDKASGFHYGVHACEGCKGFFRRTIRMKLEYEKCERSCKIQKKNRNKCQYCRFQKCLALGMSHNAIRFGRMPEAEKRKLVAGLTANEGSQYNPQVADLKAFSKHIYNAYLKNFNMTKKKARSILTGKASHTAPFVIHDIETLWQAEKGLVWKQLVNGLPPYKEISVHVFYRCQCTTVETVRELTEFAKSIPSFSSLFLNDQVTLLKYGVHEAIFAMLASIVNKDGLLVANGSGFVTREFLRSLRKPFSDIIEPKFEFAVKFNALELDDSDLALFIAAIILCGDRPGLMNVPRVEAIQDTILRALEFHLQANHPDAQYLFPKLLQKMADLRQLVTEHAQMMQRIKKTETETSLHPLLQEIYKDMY
Protocol: ATG_TRANS is a cell-based, multiplexed-readout assay that uses HepG2, a human liver cell line, with measurements taken at 24 hours after chemical dosing in a 24-well plate.ATG_PPARd_TRANS is one of 30 assay component(s) measured or calculated from the ATG_TRANS assay. It is designed to make measurements of mRNA induction, a form of inducible reporter, as detected with fluorescence intensity signals by Reverse transcription polymerase chain reaction (RT-PCR) and Capillary electrophoresis technology.Data from the assay component ATG_PPARd_TRANS was analyzed into 1 assay endpoint. This assay endpoint, ATG_PPARd_TRANS, was analyzed in the positive analysis fitting direction relative to DMSO as the negative control and baseline of activity. Using a type of inducible reporter, measures of mRNA for gain-of-signal activity can be used to understand the reporter gene at the transcription factor-level as they relate to the gene PPARD. Furthermore, this assay endpoint can be referred to as a primary readout, because this assay has produced multiple assay endpoints where this one serves a reporter gene function. To generalize the intended target to other relatable targets, this assay endpoint is annotated to the nuclear receptor intended target family, where the subfamily is non-steroidal.
Human liver HepG2 cells are transiently transfected with multiple reporter transcription units (MRTUs) in 6-well plates using FuGene 6 reagent (Roche; 3 ml FuGene/1 mg DNA). The MRTU constructs are regulated by a cis-regulating element (promoter). […] A major difference between the CIS and TRANS system is that in CIS activities of endogenous TFs are measured, whereas the TRANS assay evaluates changes in activities of exogenous, chimeric NR-Gal4 proteins. […] At the end of 24 hour incubation, total RNA was isolated using TriZol reagent (Invitrogen). The isolated RNA is then reverse-transcribed using oligo(dT) primer and Mo-MLV reverse transcriptase (Invitrogen) with DNAse I (Ambion) treatment for 30 min. The one-tenth of the produced cDNA was amplified by PCR using Taq DNA polymerase (Invitrogen) and two reporter sequence-specific primers. The PCR products were fluorescently labeled by primer extension with 6-arboxyfluorescein (6-FAM) 5'-labeled reporter sequence-specific primer (2 min at 95 C, 20 s at 68 C and 10 min at 72 C) and these products were digested with 5U of HpaI (New England Biolabs) for 2h at 37 C. The fragments were purified using Qiaquick PCR columns (Qiagen), analyzed on an ABI 3130xL genetic analyzer (Applied Biosystems) with peak positions identified by using a set of X-rhodamine (ROX)-labeled MapMarker1000 molecular weight standards (BioVentures). The raw capillary electrophoresis data was processed using Attagraph software (Attagene).

Structure (SMILES)	outcome	AC50
CC(c1cc(C(C)(C)C)cc(C(C)(C)C)c1O)c1cc(C(C)(C)C)cc(C(C)(C)C)c1O	inactive	
N#Cc1ccc(C2CCCc3cncn32)cc1 (stereo not given)	inactive	
CCCCCCCCCCCCCc1ccccc1	inactive	
C/C=C/C=C/CCCCCCCO		27.2 µM (active)
Nc1ccc(Cl)c(N)c1	inactive	
Oc1c(Cl)cc(Cl)c(Cl)c1Cl	inactive	
Nc1ccc(O)c([N+](=O)[O-])c1	inactive	
CCCCCCCCCC(C)=O	inactive	
COC(=O)[C@H](Cc1ccccc1)NC(=O)[C@@H](N)CC(=O)O (H-Asp-Phe-OMe)	inactive	
Cc1cc(=O)[nH]c(=O)[nH]1	inactive	
Cc1cc(C)n(CO)n1	inactive	
CCCCCCCCCCCCc1ccc(O)cc1	inactive	
O=C(O)/C=C/c1ccccc1	inactive	
C=CC(C)(O)CC/C=C(\C)CC (stereo not given)	inactive	
CCCCCCCCCCCC(=O)N(C)CC(=O)O		35.2 µM (active)
C=CCCCCCCCCO	inactive	
CC(C)(O)Cc1ccccc1	inactive	
CC/C=C\CCOC(=O)c1ccccc1O	inactive	
CCC(C)C(=O)OCCc1ccccc1 (stereo not given)	inactive	
CCC[Si](OC)(OC)OC	inactive	

Structure (SMILES)	outcome	AC50
CCCSSCCC	inactive	
CC1(C)CC(O)CC(C)(C)N1[O]	inactive	
C=C(C)C(=O)OCC(O)COc1ccc(C(C)(C)c2ccc(OCC(O)COC(=O)C(=C)C)cc2)cc1 (stereo not given)	inactive	
CC(C)[N+](C)(CCOC(=O)C1c2ccccc2Oc2ccccc21)C(C)C	inactive	
COc1cc(O)c(C(=O)c2ccccc2)cc1S(=O)(=O)O	inactive	
O=C(O)c1cc(O)c2ccccc2c1O	inactive	
CCCCCCCCCCCCC	inactive	
CCCCc1ccc(Cl)cc1	inactive	
CC(C)=CCl	inactive	
CC(=O)OC1CCCCC1	inactive	
CCOC(=O)/C=C\C(=O)OCC	inactive	
CCCCCCCCCCCCCCCCCCOS(=O)(=O)O		112 µM (active)
CCOC(=O)[C@H](O)[C@@H](O)C(=O)OCC	inactive	
O=C(O)CC(C(=O)O)S(=O)(=O)O (stereo not given)	inactive	
CCCCCC[C@@H](O)C/C=C\CCCCCCCC(=O)OCC(O)CO (stereo not given in full)		27.7 µM (active)
CC(C)C(=O)OCCc1ccccc1	inactive	
CCOC(=O)C1=NN(c2ccc(Cl)cc2Cl)C(C)(C(=O)OCC)C1 (stereo not given)	inactive	
COC(OC)(C(=O)c1ccccc1)c1ccccc1	inactive	
CCNc1nc(NC(C)(C)C)nc(OC)n1	inactive	
c1ccc2c(c1)[nH]c1ccccc12	inactive	
